Data reported in ChEMBL document CHEMBL4513216, “Probing the Open Global Health Chemical Diversity Library for Multistage-Active Starting Points for Next-Generation Antimalarials” (ACS Infect Dis, 2020).
The whole screen tested about 68,000 compounds, of which about 2,700 (4%) showed an effect of 50% or more. Shown is part of a subset that was picked to be rich in strong results.

System: Plasmodium berghei
Assay: Screen against P. berghei liver stage (PbLuc), transformed with Luciferase, at 2uM
Assay type: functional, HepG2
Details: tested at 2 uM

| Structure (SMILES) | INHIBITION [%] |
| --- | --- |
| CC(C)NC(=O)CCNC(=O)CCc1cc(Cl)cs1 | -31.42 |
| CCN1C[C@@H]2CN(C(=O)c3cccn3C)C[C@@H]2C1=O | 17.05 |
| CCc1nc(C2CCCN2C(=O)c2c[nH]c(C)n2)no1 (stereo not drawn) | -72.93 |
| CC(C)NC(=O)C1CN(C(=O)N2CCCC2)CC12CCOCC2 (stereo not drawn) | 17.51 |
| CCc1cnc(NCC(c2ccncc2)N2CCOCC2)nc1 (stereo not drawn) | 0.12 |
| CC(C)Oc1ncnc2c1CCN(Cc1ccco1)CC2 | 27.44 |
| COc1ccc(Cl)cc1NCC(=O)NCCNc1cnccn1 | 55.7 |
| COC(=O)CCCn1ccnc1-c1ccccc1 | 1.42 |
| CCc1nnc(Nc2cc(C)nc(C3CCN(c4ccncn4)C3)n2)s1 (stereo not drawn) | 37.36 |
| CS(=O)(=O)NCC1CCCN(C(=O)Nc2cccc3ccccc23)C1 (stereo not drawn) | 58.93 |
| NC(=O)CC1CCN(C(=O)c2cnc(-c3ccccc3F)s2)CC1 | 20.76 |
| NCC1(c2cccc(C(F)(F)F)c2)CCCC1 | 23.45 |
| O=C([C@@H]1COC[C@H]2CN(c3ccncn3)C[C@H]21)N1CCCC1 | 25.58 |
| O=C(c1cc[nH]n1)N1CCc2ncnc(N3CCSCC3)c2CC1 | 24.55 |
| CCNC(=O)[C@@H]1C[C@@H](NC(=O)CSC)CN1Cc1ccncc1 | 16.05 |
| COCCOC1CCN(C(C(=O)O)c2c(Cl)cccc2OC)CC1 (stereo not drawn) | -17.86 |
| CCC1=NC(SCC(=O)c2ccc(C)cc2)c2cc(CC)sc2N1 (stereo not drawn) | 33.58 |
| CC(C)N(CCO)C(=O)C1CCC(=O)N(CCc2cccc(F)c2)C1 (stereo not drawn) | 66.74 |
| CC(C)(C)CC(=O)NCC(=O)Nc1ccn(Cc2ccccc2)n1 | 43.87 |
| COc1ccc2c(ccn2CCCN)c1 | -19.92 |
| Nc1nccc(N2CCNC(C(=O)NCc3ccccn3)C2)n1 (stereo not drawn) | 50.94 |
| CCCc1n[nH]c(C2CN(C(=O)CCn3cc(C)cn3)CCO2)n1 (stereo not drawn) | 14.21 |
| CN1CC(=O)N(c2cnn(C)c2)CC12CCN(Cc1nccn1C)C2 (stereo not drawn) | 8.65 |

| Structure (SMILES) | INHIBITION [%] |
| --- | --- |
| CC(C)NC(=O)C1CN(C(=O)N(C)C)CC12CCOCC2 (stereo not drawn) | 58.87 |
| CC(C)(Oc1ccc2c(c1)CCCC2=O)C(=O)NCc1ccco1 | 15.88 |
| O=C1CN(Cc2ccc3ccccc3n2)CCN1C1CCCC1 | -34.37 |
| Cc1ccc(C(=O)N2C[C@@H]3CCCO[C@@H]3[C@H](N3CCOCC3)C2)cn1 | -35.23 |
| O=C(NCc1nnc2ccccn12)N1CCOC(c2cccs2)C1 (stereo not drawn) | 50.46 |
| CC(C)n1ccc(C(=O)NCC(O)c2c(Cl)cccc2Cl)n1 (stereo not drawn) | -6.2 |
| Cn1cc(C(=O)NC2CCCC2)c(-c2cccnc2)n1 | -18.81 |
| CCCC(=O)N1CCC2(CC1)COC2 | 54.01 |
| CCNC(=O)[C@@H]1C[C@@H](NC(=O)c2cccn2C)CN1CCCSC | 29.89 |
| N#Cc1ccc(N2CCC(OC3CCOCC3)CC2)cc1Cl | 26.51 |
| CCC(C)NC(=O)CN1CCC2(CC1)OCCO2 (stereo not drawn) | 34.18 |
| NCC1(c2cccc(C(F)(F)F)c2)CCC1 | 39.97 |
| Cc1cccc(N2CC(c3nnc(N)s3)CC2=O)c1 (stereo not drawn) | 52.23 |
| CN(C)C(=O)CN1C[C@H]2CCN(Cc3ccccc3)CC[C@H]2S1(=O)=O | -10.78 |
| CN(C)C(=O)c1cccc(CCNS(=O)(=O)c2ccccc2)c1 | 49.08 |
| CCOC(=O)c1ccccc1NC(=O)CN(C)Cc1ccccc1Cl | 16.25 |
| COc1ccc2cc(C(=O)N3CCCCC3Cn3cccn3)[nH]c2c1 (stereo not drawn) | -28.85 |
| CNc1nc(C(=O)N2CCN(c3cc(C)nc(C)c3)CC2)cs1 | 7.64 |
| Clc1ccccc1CCN1CCN(c2ccc3nncn3n2)CC1 | 50.77 |
| Cn1cc(CN2CCCC(CCc3c(F)cccc3F)C2)cn1 (stereo not drawn) | 43.27 |
| O=C(c1cccc(=O)[nH]1)N(Cc1ccsc1)CC1CCCO1 (stereo not drawn) | -2.31 |
| Cc1c(Cl)cccc1N1CC(c2nnc(N)s2)CC1=O (stereo not drawn) | 8.41 |
| Cc1nsc(NC(=O)N2CCC(C(C)(C)O)CC2)n1 | -0.55 |

| Structure (SMILES) | INHIBITION [%] |
| --- | --- |
| CCN1CCCC(c2c(-c3ccccc3)ncn2Cc2cccnc2)C1 (stereo not drawn) | -17.04 |
| O=C(C1CCC1)N1CCCC1c1nnc2n1CCCCC2 (stereo not drawn) | 41.56 |
| CCCNC(=O)c1cn(C(C)(C)C)c2ncccc12 | 12.87 |
| CCNC(=O)c1cn(C(C)(C)C)c2ncccc12 | 40.4 |
| Cc1nc(CC(=O)N2CCc3nc(-c4cnccn4)nc(O)c3C2)cs1 | 34.9 |
| COCc1cc(N(C)Cc2cnccn2)nc(C(C)(C)C)n1 | 10.03 |
| COCCN1CCOCC12CCN(C(=O)c1ccncc1)CC2 | -41.59 |
| CN(c1ccc(C(=O)NCCN2CCOCC2)c(Cl)c1)S(C)(=O)=O | 2.31 |
| Cc1[nH]c2ccccc2c1-c1ccnc(N[C@H](CO)CC(C)C)n1 | -48.87 |
| CN1CC(C(=O)NCc2ccnc(-n3cccn3)c2)CC1=O (stereo not drawn) | 67.99 |
| Cc1ccc(C(=O)N(Cc2ccc(F)cc2)C2CC2)c(=O)[nH]1 | 27.33 |
| c1ccc(CCN2CCN(c3ccc4nncn4n3)CC2)cc1 | -2.47 |
| CC(C)OCCCN1CCCC(c2nc3ccccc3n2C(C)C)C1 (stereo not drawn) | -25.8 |
| OC[C@H]1CN(Cc2c(Cl)cncc2Cl)C[C@H]1CN1CCCCCC1 | -34.9 |
| COCC1CN(c2ccc(C#N)c(Cl)c2)CCO1 (stereo not drawn) | 2.69 |
| CC(C)c1nc(C2CCCN2Cc2nnc(C3CCC3)o2)no1 (stereo not drawn) | 53.33 |
| COc1cc(CNC(=O)Nc2nnc(C3CC3)s2)ccc1O | 53.61 |
| Cc1noc2ncc(C(=O)NCC3CCN(C(C)C)C3)cc12 (stereo not drawn) | -5.2 |
| CSCCc1ccc(NC(=O)NC(C)Cn2cncn2)cc1 (stereo not drawn) | 60.34 |
| O=C1CC(NS(=O)(=O)c2ccc3ccccc3c2)CN1 (stereo not drawn) | 2.11 |
| CCCSc1ncc(-c2nccn2CCC(N)=O)cn1 | 60.13 |
| Cc1cc(C)c(C(=O)N2CCOC(CCN(C)C)C2)o1 (stereo not drawn) | -36.52 |
